Compounds with a hit are over-represented: about 14% of the library has one in this group of screens.
HSD17B inh = blocks hydroxysteroid 17-beta dehydrogenase activity; Q99714; Potency, µM (highest dose often 57.1 µM), for inactives: at the top dose activity change, negative = inhibition, usual class: inhibitors; hit rate 7.6% among 75,000; recombinant HSD17B10, NADH fluorescence kinetic; AID 893;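 also: the protocol describes HADH2 (HSD17B10) and not the HSD17B4 of the title; potency is read from the fitted curve at half-maximal effect; % is scaled to controls: 0 for no effect and ±100 for the full control effect; nearly all actives have a fitted effect of over 70% in size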
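Activity followed as NADH fluorescence increase (ex 360, em 450 nm) every 30 seconds for 4 min, using final 90 uM beta-hydroxybutyryl CoA and 1 mM NAD+. Recombinant His-tagged enzyme, 20 nM, pH 9.0 Tris buffer, 15 min compound preincubation.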
AID923 = qHTS Assay for Allosteric/Competitive Inhibitors of Caspase-1: Spectroscopic Profiling in AFC Spectral Region. compound fluorescence, AFC spectral region (405/520 nm). Potency, µM (top dose mostly 57.5 µM), for inactives: at the highest dose fluorescence increase, usual class: activators. hit rate 1.1% among 75,000; also: potency is read from the fitted curve at half-maximal effect; 0% is about no effect
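Compound autofluorescence profiled at 405 nm ex/520 nm em during kinetic caspase 1 run (50 nM enzyme, 5 uM Ac-WEHD-AFC, HEPES pH 7.5, 10 mM DTT). Titration up to 57 uM; baseline from regression intercept, normalized to AFC standard curve.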
CRE-bla Fsk = alters forskolin-stimulated CRE reporter signaling in CHO cells | CHO CRE-bla reporter (cAMP response element driving beta-lactamase), forskolin EC10, beta-lactamase ratio | Potency, µM (doses to about 38.2 µM), inactives show at the top dose activity change, negative = inhibition, hits mostly activators | AID 662 | hit rate 2.5% among 71,000; active = well fitted activation curve with a large enough effect in the signal ratio, with a control signal flat, not every such curve was filed as active; inconclusive = small, poorly fitted or top-dose-only effect, or effect the other way, or a change in a side signal; the % refers to the signal ratio; also: potency is read from the fitted curve at half-maximal effect; % of control where 0% means no effect
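qHTS titration format; CRE-bla CHO reporter; stimulus EC10 NKH 477, a water-soluble forskolin. Read: CCF4 460/530 nm ratio. Potency expressed as AC50 for activators or inhibitors.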
A350 autofl = A350 region autofluorescence; Compound autofluorescence, 340/450 nm, Alexa 350 dye-equivalents; active compounds read high; max dye-equivalent concentration, M; hit rate 11% among 59,000; AID 590; in the data active = max dye-equivalent concentration above about 10 nM; inconclusive = mostly about 1.1 nM to 9.6 nM
4-MU autofl = compounds fluorescent in 4-MU spectral region. compound autofluorescence, 340/450 nm, 4-MU equivalents; active compounds read high. max dye-equivalent concentration, M. hit rate 11% among 59,000. AID 589; in the data active = max dye-equivalent concentration above about 10 nM; inconclusive = mostly about 1.1 nM to 9.6 nM
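Intrinsic fluorescence at 340/450 nm (ex/em) was read after 15 min at room temperature in pH 8.0, 100 mM Tris. Each compound concentration expressed as 4-MU-equivalent concentration from a six-point 4-MU standard series on each plate.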
HADH2 inhib = blocks human hydroxyacyl-CoA dehydrogenase type II. recombinant HADH2, NADH fluorescence, beta-hydroxybutyryl-CoA. hit rate 3.4% among 73,000. Q99714. Potency, µM (top dose mostly 57.1 µM), for the others: at the highest dose activity change, negative = inhibition, usual class: inhibitors; also: potency is read from the fitted curve at half-maximal effect; % is scaled to controls: 0 for no effect and ±100 for the full control effect; nearly all actives have a fitted effect of over 60% in size
Target sequence (Q99714 whole entry, looked up, one chain of several): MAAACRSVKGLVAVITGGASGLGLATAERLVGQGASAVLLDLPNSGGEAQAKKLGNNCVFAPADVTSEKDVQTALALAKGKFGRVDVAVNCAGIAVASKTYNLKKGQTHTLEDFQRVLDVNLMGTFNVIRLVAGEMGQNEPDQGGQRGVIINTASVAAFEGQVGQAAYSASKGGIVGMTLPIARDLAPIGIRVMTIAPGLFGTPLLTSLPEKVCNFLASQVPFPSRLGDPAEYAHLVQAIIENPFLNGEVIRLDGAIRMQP
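E. coli-expressed His-tagged HADH2 tested at 20 nM in alkaline Tris buffer (pH 9.0); oxidation of 90 uM beta-hydroxybutyryl-CoA with 1 mM NAD+ tracked fluorimetrically for 4 min.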
The depositor's hits bear a star; i = inactive; ? = inconclusive; nt = no result shown; [ ] = remark or other dose. Unless noted, calls follow the shape of the dose curve; as a rule, active = well fitted curve in the direction sought with a large enough effect; inconclusive = small, poorly fitted or top-dose-only effect, or another doubt; inactive = no such curve, though single readings can be large; an effect the other way counts as inactive or inconclusive.

SMILES	HSD17B inh	AID923	CRE-bla Fsk	A350 autofl	4-MU autofl	HADH2 inhib
Cc1ccccc1-c1cncnc1N1CCNCC1	-8.3%	-3.0%	-0.6%	i	i	2.4%
Cc1c(C)c2c(C)nn(-c3ccccc3)c2[nH]c1=O	-16.6%	2.2%	?	nt	nt	9.2%[11.4 µM]
Cc1ccc(NC(=O)CSc2nnc(-c3ccncc3)n2N)cc1C	1.5%	-3.4%	20.7%	?	2.52e-08M*	7.1%
Cc1cccc(-c2nnc(SCc3nc4ccccc4[nH]3)n2Cc2ccco2)c1	0.2%	3.2%	2.51µM*	i	i	-3.1%
CC(=O)OCC1OC(c2ccc3c(c2)OCO3)C=CC1OC(C)=O (centres undefined)	0.1%[11.4 µM]	-2.8%[11.5 µM]	nt	nt	nt	4.2%[11.4 µM]
Cc1noc(C)c1C(=O)Nc1sc2c(c1C(N)=O)CCC2	nt	1.3%	?	1.64e-07M*	1.86e-07M*	?
NC(N)=Nc1ccc(-c2ccc(N=C(N)N)cc2)cc1	-1.9%[11.4 µM]	-4.1%[11.5 µM]	-3.6%[7.6 µM]	i	i	9.2%[11.4 µM]
O=C1CCCC(O)=C1C(C#Cc1ccccc1)C1=C(O)CCCC1=O	?	1.5%	0.4%	i	i	12.6µM*
CCOC(=O)c1c(CN2CCN(C)CC2)oc2ccc(OC)cc12	-24.4%	0.8%	6.1%	i	i	5.5%
CC(=O)Oc1cc(C(F)(F)F)ccc1C(=O)O	12.6µM*	-0.8%[25.7 µM]	1.1%[17.1 µM]	i	i	-22.3%[25.6 µM]
CC(=O)OC1CC2C(C)(C)C(O)CC[C@@]2(C)C2CC[C@@]3(C)C(c4ccoc4)OC(=O)C4O[C@@]43[C@]12C (some centres undefined)	4.0%	0.3%	nt	nt	nt	nt
CCOC(=O)c1[nH]c2cc3c(cc2c1NC(=O)CN1CCCCC1C)OCO3 (centres undefined)	nt	nt	nt	3.1e-08M*	2.74e-08M*	nt
Cc1noc(C)c1C(=O)N1CCC[C@@]2(CCN(Cc3nccs3)C2)C1	3.2%	1.6%	-1.8%	i	i	-1.6%
CCOC(=O)c1[nH]c2cc3c(cc2c1NC(=O)CN1CCC2(CC1)OCCO2)OCO3	nt	nt	nt	1.83e-07M*	1.52e-07M*	nt
Cc1cc(C)c(C#N)c(SCC(=O)N2CCCCC2)n1	-7.4%	4.4%	10.1%	i	i	?
COc1ccc(-c2cc(C(F)(F)F)nc(N3CCN(c4ccccc4)CC3)n2)cc1OC	1.4%	2.8%	3.2%	?	?	16.9%
Cc1ccc2cc(CN(Cc3ccc4c(c3)OCO4)Cc3nnnn3Cc3ccco3)c(=O)[nH]c2c1C	31.6µM*	12.2%	-2.1%	i	i	-11.1%
CCOC(=O)N/N=C1/C[C@@H](O)[C@@H](O)[C@@H]2[C@@H]3C(=O)N(Cc4ccc5c(c4)OCO5)C(=O)[C@H]3CC[C@@H]12	-0.2%[11.4 µM]	-0.9%[11.5 µM]	nt	nt	nt	-2.5%[11.4 µM]
O=C1[C@@H]2[C@H]3[C@H](O)[C@H](O)C/C(=N/OCc4ccccc4)[C@@H]3CC[C@H]2C(=O)N1c1ccc(F)cc1F	1.8%[11.4 µM]	-1.5%[11.5 µM]	nt	nt	nt	2.4%[11.4 µM]
CCSc1nc(-c2ccc(OC)cc2)ccc1C#N	31.6µM*	5.0%	?	1.12e-07M*	1.53e-07M*	24.3%
c1ccc(CNc2nc(-c3cccnc3)nc3ccccc23)cc1	?	1.6%	?	i	i	-7.6%
CC(C)(C)c1cc(Br)c(O)c(CN(Cc2cc(C(C)(C)C)cc(Br)c2O)C2CCCCC2)c1	-0.7%[11.4 µM]	-2.7%[11.5 µM]	7.4%[7.6 µM]	i	i	?
O=C(Nc1ccccc1-c1nc2ccccc2o1)c1ccc2c(c1)OCCO2	-9.0%	2.4%	0.8%	2.13e-07M*	2.2e-07M*	3.98µM*
COc1ccc(NC(=O)c2oc3ccccc3c2NC(=O)c2ccc3c(c2)OCO3)cc1	?	7.8%	22.8%	8.8e-08M*	9.04e-08M*	3.5%
Clc1cccc(Cl)c1-c1nnc2ccc(N3CCOCC3)nn12	5.2%	0.6%	?	i	i	-3.4%
CCC(/C=C/C(C)C1CCC2C3CCC4=CC(=O)CC[C@@]4(C)C3CC[C@@]12C)C(C)C (some centres undefined)	3.6%	-0.2%	nt	nt	nt	nt
COc1ccc(-c2cc(C(F)(F)F)nc(S(=O)(=O)CCC(=O)N3CCOCC3)n2)cc1	i	5.2%	?	1.08e-07M*	9.63e-08M*	49.0%
